Measurements taken from PubChem BioAssay AID2314 (National Center for Advancing Translational Sciences (NCATS), 2010).
Screen size: about 300,000 compounds; about 37,000 (12%) were called active. For the sample, actives were picked, then their nearest neighbours and some compounds at random. Unmarked numbers belong to inactive results. Rule as the data show it: active = max response mostly above about 13% (no sharp cut-off); inactive = mostly below about 14%.

assay: Cycloheximide Counterscreen for Small Molecule Inhibitors of Shiga Toxin; settings: cell reporter, cycloheximide protein synthesis inhibition counterscreen; hits give high values; also: read at 38.3 µM for the half of the compounds with a filed dose; 0% is about no effect

| SMILES | max response |
| --- | --- |
| COc1ccc(CCOC(=O)CNC(=O)c2ccc(Cl)cc2Cl)cc1 | 7.31% |
| CC(c1nnc(SCC(=O)Nc2sccc2C#N)n1-c1ccc(Cl)cc1)N(C)C (stereo not drawn) | -5.17% |
| O=C(CCS(=O)(=O)c1ccccc1)Nc1nc2c(s1)CCCC2 | 5.94% |
| N#Cc1cccc(NC(=O)CN2CCCCCC2)c1 | 4.22% |
| O=C(CSc1nnc(-c2cnccn2)n1Cc1ccco1)c1ccc(Cl)c(Cl)c1 | 0.777% |
| COc1cc(/C=C(\C#N)c2nc3c(s2)CC(C)CC3)ccc1O (stereo not drawn) | 26.5% (active) |
| CC(C)OC(=O)c1ccc(COc2ccc3ccc(=O)oc3c2)o1 | 22.4% |
| COc1ccc(CCNC(=O)c2ccc(CS(=O)(=O)c3ccc(Br)cc3)o2)cc1OC | 10.1% |
| Cc1nc2ccccc2n1CC(O)c1ccccc1 (stereo not drawn) | -1.62% |
| Cc1ccc(S(=O)Cc2ccc(C(=O)N3CCN(C4CCCCC4)CC3)o2)cc1 (stereo not drawn) | 0.779% |
| COc1ccc(S(=O)(=O)N2CCC(C(=O)NCCC(=O)NCc3cccc(OC)c3)CC2)cc1 | -2.91% |
| Cc1nc(SCC(=O)c2ccccc2)c([N+](=O)[O-])[nH]1 | -1.4% |
| CCCCCCC(O)(CCN1CCCCC1)c1ccccc1 (stereo not drawn) | -3.74% |
| O=c1oc2ccccc2c(NC2CCCCC2)c1NS(=O)(=O)c1ccc(Cl)cc1 | -6.15% |
| Cc1ccc(CNS(=O)(=O)c2ccc3c(c2)N(C)CCO3)cc1 | 13.9% |
| CCN(CC)CCN1C(=O)C(=O)/C(=C(/O)c2cnn(-c3ccccc3)c2C)C1c1cccs1 (stereo not drawn) | 49.4% (active) |
| CC1=C(C(=O)Nc2ccccc2)C(c2cccs2)C(C#N)=C(SCC#N)N1 (stereo not drawn) | -2.44% |
| Cc1ccc(C(=O)N/C(=C/c2ccco2)C(=O)NCCc2c[nH]c3ccccc23)cc1C | 15.8% (active) |
| COc1ccc(F)c(-c2nc(CN3CCC(c4ccccc4)CC3)c(C)o2)c1 | -1.94% |
| COC(=O)C1[C@H]2SC(C)(C)C(C(=O)OC)N2C(=O)N1Cc1nc2ccccc2s1 (stereo partly drawn) | 0.765% |

| SMILES | max response |
| --- | --- |
| COc1cc(/C=C/C(=O)OCC(=O)Nc2cccc(Oc3ccccc3)c2)ccc1O | 10.4% |
| O/N=C(\C[n+]1ccccc1)c1ccc(Br)cc1 | -6.18% |
| CC1CC(C)CN(c2ccc(S(=O)(=O)N3CCOCC3)cc2)C1 (stereo not drawn) | 7.13% |
| O=C(COc1cccc2ccccc12)Nc1cc(S(=O)(=O)N2CCOCC2)ccc1N1CCOCC1 | 7.56% |
| COc1ccc2c(C)cc3nnnn3c2c1 | -1.91% |
| CCOc1cc(/C=N/Nc2cc(C)nc3ccc(C)cc23)ccc1O | 17.3% (active) |
| Cc1cccc2sc(N(CCCN(C)C)C(=O)CCS(=O)(=O)c3ccccc3)nc12 | 8.46% |
| CN(CCc1ccccn1)C(=O)c1ccc(OC2CCN(CCc3ccccc3)CC2)cc1 | 17% (active) |
| COCCNC(=O)c1ccc2c(c1)ncn2-c1ccc(C)c(Cl)c1 | -2.44% |
| O=C(CCN1C(=O)c2ccccc2C1=O)NCCN1CCOCC1 | -0.442% |
| O=C(O)CCC(=O)N(Cc1ccco1)c1nc(-c2ccccc2)cs1 | -1.24% |
| CCC1Oc2ccccc2N(CC(=O)NCCCN2CCN(CC)CC2)C1=O (stereo not drawn) | -1.43% |
| CC(C)(C)NC(=O)CSC(=Nc1ccccc1F)NC#N | 27.7% (active) |
| O=C(NCCc1ccc(F)cc1)c1n[nH]c2ccccc12 | 43.7% (active) |
| Cc1ccc(NC(=S)N(CCN2CCCCC2)Cc2ccco2)cc1C | 6.6% |
| O=C(COCc1cc(-c2ccc3c(c2)OCO3)on1)N1CCN(c2cccc(Cl)c2)CC1 | -2.82% |
| CCn1c2ccccc2c2cc(NC(=O)C/C(C)=N/NC(=O)c3ccccc3N)ccc21 | 39.3% (active) |
| CCOC(=O)C1=C(C)NC(=S)NC1c1cccs1 (stereo not drawn) | -2.57% |
| CN(C)c1ccc(C2N(C)C(=O)c3ccccc3N2C)cc1 (stereo not drawn) | -2.11% |
| OCCNc1nc2ccccc2n1-c1ncnc2sc3c(c12)CCC3 | -6.62% |

| SMILES | max response |
| --- | --- |
| COc1ccc(CCNC2=CC(=O)CC(C)(C)C2)cc1 | 17% |
| CCN(CC)/[N+]([O-])=N/Oc1cc(O/[N+]([O-])=N/N2CCCC2CO)c([N+](=O)[O-])cc1[N+](=O)[O-] (stereo not drawn) | -2.07% |
| O=C(Cn1cnc2c(cnn2-c2ccccc2)c1=O)NCc1ccccc1 | 20.7% (active) |
| CN1CC(c2ccccc2)C2(COc3ccccc3C2=O)C12C(=O)Nc1ccccc12 (stereo not drawn) | -3.96% |
| CCCSc1nc2sc3c(c2c(=O)n1-c1ccc(OC)cc1)CCN(C)C3 | 0.929% |
| COc1ccccc1CNC(=O)c1ccc(CS(=O)(=O)c2ccccc2)o1 | -1.73% |
| O=C(Nc1ccccc1)OCc1cn(-c2ccc(Cl)cc2)nn1 | -3.74% |
| CCn1c(SCC(=O)Nc2ccc3c(c2)OCCO3)nc2c(c1=O)SC(C)C2 (stereo not drawn) | -2.67% |
| CCOC(=O)C1CCN(C(=O)COc2cccc3ccccc23)CC1 | 21.6% (active) |
| CC(=O)N1c2ccc(S(=O)(=O)N3CCC(C(=O)N4CCN(c5ccccc5)CC4)CC3)cc2CC1C (stereo not drawn) | -2.01% |
| N=c1c2c3c(sc2nc2n1CCCCC2)CCCC3 | 15% |
| Cc1ccc(CSc2nc3[nH]ncc3c(=O)[nH]2)cc1 | 44.4% (active) |
| COc1cc2c(C(=O)O)c(C)n(C)c2c2ccccc12 | -4.45% |
| Cc1ccccc1OCCOc1ccc([N+](=O)[O-])cc1/C=N/n1cnnc1 | -2.75% |
| O=C(/C=C/c1ccc(Cl)cc1)Nc1ccc(Br)cn1 | 14.3% |
| COCCCn1c(SCc2cccc(OC)c2)nc2cc(OC)c(OC)cc2c1=N | 6.77% |
| COC(=O)C1=C(C)N(C(C)c2ccccc2)C(=O)/C1=C\c1ccco1 (stereo not drawn) | 12.5% |
| O=C(COc1ccc(Cl)cc1)Nc1ccc2oc(=O)ccc2c1 | -3.63% |
